Laboratory results as given in PubChem BioAssay (Tox21).
Where “and” joins values, the source holds several entries; their conditions need not be identical. Identical values can stand only once. Records with an inconclusive call do not appear. Calls of active or inactive are those of the source. Unless noted, calls come from the whole dose curve; as a rule, active = well fitted curve in the direction sought with a large enough effect in the repeat runs; inconclusive = weak or mixed curves; inactive = no such curve, though single readings can be large; an effect the other way counts as inactive or inconclusive.

Experiments:
[1] = molecular target: Glucocorticoid receptor (Homo sapiens) (UniProt P04150); test: qHTS assay to identify small molecule agonists of the glucocorticoid receptor (GR) signaling pathway (AID 720691; active = well fitted activation curve with a large enough effect in the signal ratio in the repeat runs, not every such curve was filed as active; the % refers to the signal ratio)
How it was run: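 GR-bla HeLa cells carrying a GRE-driven beta-lactamase reporter, exposed to compounds for 18 h at 37 C. Reporter activation read as fluorescence after 2 h with LiveBLAzer B/G FRET substrate at room temperature.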

[2] = molecular target: Estrogen receptor (Homo sapiens) (UniProt P03372); test: qHTS assay to identify small molecule antagonists of the estrogen receptor alpha (ER-alpha) signaling pathway (AID 743069; active = well fitted curve in the direction sought with a large enough effect in the signal ratio in the repeat runs, not every such curve was filed as active; the % refers to the signal ratio)
How it was run: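 Compound effects are measured against 17beta-estradiol stimulation in HEK293 cells with a UAS-controlled beta-lactamase reporter for ER-alpha. Exposure lasts 18 hr at 37C; LiveBLAzer B/G FRET substrate follows for 2 hr at room temperature.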

[3] = qHTS assay to identify small molecule antagonists of the estrogen receptor alpha (ER-alpha) signaling pathway using the BG1 cell line in the presence of 0.1 nM 17-beta-estradiol - cell viability counter screen (AID 1259241); note: nearly all actives have a fitted effect of over 40% in size
How it was run: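 VM7Luc4E2 cells (endogenous full-length ER-alpha, 4xERE-luciferase), cultured 5 days in charcoal-stripped serum, exposed to compounds with 0.1 nM 17beta-estradiol (final) for 22 hr at 37C. Viability read in same wells as live-cell protease fluorescence after 30 min.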

[4] = qHTS assay to identify small molecule antagonists of the androgen receptor (AR) signaling pathway using the MDA cell line in the presence of 0.5 nM R1881 - cell viability counter screen (AID 1259242); note: nearly all actives have a fitted effect of over 45% in size
How it was run: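 MDA-kb2 cells (MMTV-luciferase, AR/GR responsive) were treated with compounds plus 0.5 nM R1881 (final) for 16 hr at 37C, 0% CO2. Viability was then read in the same wells as live-cell protease fluorescence (CellTiter-Fluor, 30 min).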

[5] = molecular target: Estrogen receptor (Homo sapiens) (UniProt P03372); test: qHTS assay to identify small molecule antagonists of the estrogen receptor alpha (ER-alpha) signaling pathway using the BG1 cell line in the presence of 0.1 nM 17-beta-estradiol (AID 1259244); note: nearly all actives have a fitted effect of over 50% in size
How it was run: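 VM7Luc4E2 cells (endogenous full-length ER-alpha, 4×ERE-luciferase), kept 5 days in phenol red-free, charcoal-stripped FBS medium; 4,000 cells/well. Compounds added with 0.1 nM (final) 17beta-estradiol, 22 hr at 37C; luminescence read with ONE-Glo after 30 min.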

[6] = molecular target: Estrogen receptor (Homo sapiens) (UniProt P03372); test: qHTS assay to identify small molecule agonists of the estrogen receptor alpha (ER-alpha) signaling pathway in the presence of an antagonist (AID 1259383; calls by dose curve; note: top concentration of the series differs between compounds; nearly all actives have a fitted effect of over 15% in size)
How it was run: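 VM7Luc4E2 cells express endogenous full-length ER-alpha with an ERE-luciferase reporter and were hormone-deprived for 5 days. Compounds at 15 concentrations were added with 10.0nM ICI-182,780 for 22hr at 37C. Luminescence was read with ONE-Glo.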

[7] = molecular target: Nuclear receptor subfamily 1 group I member 2 (Homo sapiens) (UniProt O75469); test: Human pregnane X receptor (PXR) small molecule agonists, qHTS assay (AID 1346982); note: nearly all actives have a fitted effect of over 35% in size
How it was run: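 PXR-Luc HepG2 reporter cells (CYP3A4-driven luciferase) in 5% charcoal-stripped FBS medium, plated 5 h before compound addition, then treated 24 h at 37C. Luciferase read by ONE-Glo luminescence after 30 min at room temperature.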

[8] = molecular target: Acetylcholinesterase (Homo sapiens) (UniProt P22303); test: Acetylcholinesterase (AChE) small molecule antagonists: colormetric cell-based qHTS assay (AID 1347395; calls by dose curve; note: nearly all actives have a fitted effect of over 30% in size)
How it was run: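 SH-SY5Y cells attached overnight, exposed to compound 30 min at 37 C, then given DTNB/acetylthiocholine; after 90 min at 37 C, colorimetric thiocholine read gives cellular AChE activity.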

[9] = molecular target: Acetylcholinesterase (Homo sapiens) (UniProt P22303); test: Acetylcholinesterase (AChE) small molecule antagonists: enzyme-based qHTS assay (AID 1347397; calls by dose curve; note: nearly all actives have a fitted effect of over 55% in size); details: Potency: AChE enzyme activity inhibition; outcome: AChE enzyme activity inhibition
How it was run: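 Absorbance-based detection of thiocholine with DTNB served as the read-out. Recombinant human AChE was exposed to compound for 30 min at RT before a 10 min RT incubation with acetylthiocholine.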

[10] = molecular target: Acetylcholinesterase (Homo sapiens) (UniProt P22303); test: Acetylcholinesterase (AChE) small molecule antagonists: fluorescence cell-based qHTS assay (AID 1347398; calls by dose curve; note: nearly all actives have a fitted effect of over 50% in size); details: Potency: AChE activity; outcome: AChE activity
How it was run: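 Fluorimetric cell-based assay: intact SH-SY5Y cells, 30 min compound preincubation at 37 C, acetylthiocholine substrate with thiol probe Thiolite Green, 40 min RT development, fluorescence 490/520 nm.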

[11] = molecular target: Acetylcholinesterase (Homo sapiens) (UniProt P22303); test: Acetylcholinesterase (AChE) small molecule antagonists: enzyme-based qHTS assay with human liver microsomes (AID 1347399; calls by dose curve; note: nearly all actives have a fitted effect of over 60% in size); details: Potency: qHTS inhibition; outcome: qHTS inhibition
How it was run: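 Recombinant human AChE (50 mU/mL in the enzyme mix) and human liver microsomes (0.25 mg/mL final) were preincubated with compound and NADPH (0.25 mg/mL final) for 30 min at 37 C. Acetylthiocholine/DTNB was then added; thiocholine was read colorimetrically after 10 min at room temperature.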

[12] = qHTS assay to identify small molecule agonists of H2AX (AID 1224845; active = well fitted activation curve with a large enough effect in the signal ratio in the repeat runs, not every such curve was filed as active; the % refers to the signal ratio)
How it was run: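 Phospho-H2AX Ser139 measured by HTRF (ex 320 nm; em 665 and 620 nm) after 24 hr antibody incubation. Compounds, 15 concentrations, 0.76% DMSO, were applied to CHO-K1 cells for 3hr at 37C before lysis.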

[13] = Caspase-3/7 induction in HepG2 cells by small molecules, qHTS assay (AID 1346978); note: nearly all actives have a fitted effect of over 15% in size
How it was run: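 Caspase-3/7 induction was measured by Caspase-Glo 3/7 luminescence (30 min, room temperature) after a 17 hr compound exposure of wild-type HepG2 cells seeded at 2,000 per well and pre-incubated 5 hr.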

[14] = molecular target: Estrogen receptor beta (Homo sapiens) (UniProt Q92731); test: qHTS assay to identify small molecule antagonists of the estrogen receptor beta (ER-beta) signaling pathway (AID 1259378; active = well fitted inhibition curve with a large enough effect in the signal ratio in the repeat runs, not every such curve was filed as active; the % refers to the signal ratio)
How it was run: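 Antagonist mode: compounds added to beta-lactamase reporter HEK293T ER-beta-UAS cells stimulated with E2 (1nM final), 16 hr at 37C. LiveBLAzer B/G FRET substrate, 2 hours room temperature, fluorescence read-out.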

[15] = qHTS assay for small molecule disruptors of the mitochondrial membrane potential (AID 720635); note: potency is the fitted concentration of half-maximal effect
How it was run: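 Mitochondrial membrane potential tracked with Mito-MPS dye, red aggregates (ex 540/em 590 nm) against green monomers (ex 490/em 535 nm). Compound treatment 1 hr at 37C, dye 30 min in HepG2.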

[16] = molecular target: Androgen receptor (Homo sapiens) (UniProt P10275); test: qHTS assay to identify small molecule agonists of the androgen receptor (AR) signaling pathway using the MDA cell line (AID 743040; note: nearly all actives have a fitted effect of over 20% in size; note: potency is the fitted concentration of half-maximal effect)
How it was run: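 After a 5 h incubation at 37C and 0% CO2, MDA-kb2 reporter cells were dosed with compounds in DMSO and kept 16 h under the same conditions. Luciferase activity was then read as luminescence with ONE-Glo.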

[17] = molecular target: Androgen receptor (Homo sapiens) (UniProt P10275); test: qHTS assay to identify small molecule antagonists of the androgen receptor (AR) signaling pathway using the MDA cell line (AID 743042; note: nearly all actives have a fitted effect of over 55% in size; note: potency is the fitted concentration of half-maximal effect)
How it was run: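 Antagonist mode: compounds plus R1881 agonist added to MDA-kb2 AR-luc cells, incubated 16 h at 37C. Luciferase reporter luminescence quantified, with multiplexed CellTiter-Fluor readout for cell viability.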

[18] = molecular target: Nuclear receptor subfamily 1 group I member 2 (Rattus norvegicus) (UniProt Q9R1A7); test: Rat pregnane X receptor (rPXR) activation by small molecules, qHTS assay (AID 1346983); details: rPXR luciferase reporter cells, One-Glo luminescence, 24 h; max activation: hits give high values; note: nearly all actives have a fitted effect of over 20% in size
How it was run: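 Luminescent readout (One-Glo luciferase, 30 min room temperature) followed 24 hr compound treatment at 37 C of rPXR cells plated 2,000 per well and preincubated 5hr; qHTS format with compounds delivered in DMSO.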

[19] = molecular target: Androgen receptor (Homo sapiens) (UniProt P10275); test: qHTS assay to identify small molecule antagonists of the androgen receptor (AR) signaling pathway (AID 743035; active = well fitted inhibition curve with a large enough effect in the signal ratio in the repeat runs, not every such curve was filed as active; the % refers to the signal ratio)
How it was run: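 HEK293 cells stably carrying UAS-beta-lactamase reporter, 2,000/well, given compounds plus R1881 agonist and incubated 16 h at 37C. LiveBLAzer B/G FRET substrate then added for 2 h at room temperature before fluorescence reading.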

[20] = molecular target: Androgen receptor (Homo sapiens) (UniProt P10275); test: qHTS assay to identify small molecule agonists of the androgen receptor (AR) signaling pathway (AID 743036; active = well fitted activation curve with a large enough effect in the signal ratio in the repeat runs, with a control signal flat, not every such curve was filed as active; the % refers to the signal ratio; note: potency is the fitted concentration of half-maximal effect)
How it was run: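 AR-UAS-bla HEK293 cells, plated 4 h before dosing, were treated with compound for 16 h at 37C. beta-Lactamase reporter read after 2 h with LiveBLAzer B/G FRET substrate at room temperature.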
% is set by controls: 0 for no effect and ±100 for the full control effect.

Chain of Estrogen receptor (Homo sapiens) (P03372 whole entry, looked up): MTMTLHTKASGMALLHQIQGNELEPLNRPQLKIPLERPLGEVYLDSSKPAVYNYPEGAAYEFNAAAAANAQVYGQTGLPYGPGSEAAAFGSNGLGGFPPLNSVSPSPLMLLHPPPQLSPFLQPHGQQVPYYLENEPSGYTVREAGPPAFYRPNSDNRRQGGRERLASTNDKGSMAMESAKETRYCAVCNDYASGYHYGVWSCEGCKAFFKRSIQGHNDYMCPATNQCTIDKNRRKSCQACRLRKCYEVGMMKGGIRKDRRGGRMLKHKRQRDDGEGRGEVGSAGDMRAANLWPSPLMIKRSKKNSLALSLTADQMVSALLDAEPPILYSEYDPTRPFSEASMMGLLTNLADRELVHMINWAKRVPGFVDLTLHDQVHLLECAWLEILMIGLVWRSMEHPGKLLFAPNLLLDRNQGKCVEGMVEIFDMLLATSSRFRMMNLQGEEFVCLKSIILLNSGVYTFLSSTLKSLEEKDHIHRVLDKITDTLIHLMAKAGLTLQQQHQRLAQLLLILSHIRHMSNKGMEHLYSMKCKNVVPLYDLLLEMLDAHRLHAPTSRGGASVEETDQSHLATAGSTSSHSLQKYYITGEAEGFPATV
Chain of Nuclear receptor subfamily 1 group I member 2 (Rattus norvegicus) (Q9R1A7 whole entry, looked up): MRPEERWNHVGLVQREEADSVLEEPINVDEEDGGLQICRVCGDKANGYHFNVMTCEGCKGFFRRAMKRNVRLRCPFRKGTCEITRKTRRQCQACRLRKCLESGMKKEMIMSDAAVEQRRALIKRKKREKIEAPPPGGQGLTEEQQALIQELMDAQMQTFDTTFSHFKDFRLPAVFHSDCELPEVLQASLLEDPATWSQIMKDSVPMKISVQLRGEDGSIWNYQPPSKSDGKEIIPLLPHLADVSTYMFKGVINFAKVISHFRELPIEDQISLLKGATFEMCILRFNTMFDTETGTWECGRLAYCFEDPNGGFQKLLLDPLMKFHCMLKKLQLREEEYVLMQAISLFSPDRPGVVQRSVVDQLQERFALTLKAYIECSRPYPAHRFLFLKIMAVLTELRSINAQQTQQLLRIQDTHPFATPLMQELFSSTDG
Chain of Androgen receptor (Homo sapiens) (P10275 whole entry, looked up): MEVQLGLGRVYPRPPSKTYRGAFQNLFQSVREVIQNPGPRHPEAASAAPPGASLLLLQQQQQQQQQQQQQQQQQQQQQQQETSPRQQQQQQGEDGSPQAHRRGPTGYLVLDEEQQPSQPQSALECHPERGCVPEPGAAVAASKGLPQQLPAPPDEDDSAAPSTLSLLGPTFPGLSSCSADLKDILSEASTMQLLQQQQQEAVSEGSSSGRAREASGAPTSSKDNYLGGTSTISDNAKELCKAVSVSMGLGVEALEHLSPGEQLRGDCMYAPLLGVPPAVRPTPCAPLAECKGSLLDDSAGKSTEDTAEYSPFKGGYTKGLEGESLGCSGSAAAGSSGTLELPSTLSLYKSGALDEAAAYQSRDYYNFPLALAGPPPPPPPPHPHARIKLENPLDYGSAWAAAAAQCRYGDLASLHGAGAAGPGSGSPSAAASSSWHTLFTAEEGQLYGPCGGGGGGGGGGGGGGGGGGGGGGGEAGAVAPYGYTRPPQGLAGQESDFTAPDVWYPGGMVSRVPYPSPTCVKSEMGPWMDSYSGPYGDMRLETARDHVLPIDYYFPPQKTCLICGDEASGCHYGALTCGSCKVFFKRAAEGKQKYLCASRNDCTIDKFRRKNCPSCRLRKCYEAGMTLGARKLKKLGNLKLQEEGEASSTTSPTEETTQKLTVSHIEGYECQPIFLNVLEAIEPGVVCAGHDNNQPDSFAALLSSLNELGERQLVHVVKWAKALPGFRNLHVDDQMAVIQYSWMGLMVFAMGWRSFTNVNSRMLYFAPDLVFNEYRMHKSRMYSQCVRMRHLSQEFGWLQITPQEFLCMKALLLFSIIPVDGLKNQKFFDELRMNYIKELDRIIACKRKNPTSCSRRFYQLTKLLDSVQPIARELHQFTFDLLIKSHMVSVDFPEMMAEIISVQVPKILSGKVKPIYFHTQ
Chain of Acetylcholinesterase (Homo sapiens) (P22303 whole entry, looked up): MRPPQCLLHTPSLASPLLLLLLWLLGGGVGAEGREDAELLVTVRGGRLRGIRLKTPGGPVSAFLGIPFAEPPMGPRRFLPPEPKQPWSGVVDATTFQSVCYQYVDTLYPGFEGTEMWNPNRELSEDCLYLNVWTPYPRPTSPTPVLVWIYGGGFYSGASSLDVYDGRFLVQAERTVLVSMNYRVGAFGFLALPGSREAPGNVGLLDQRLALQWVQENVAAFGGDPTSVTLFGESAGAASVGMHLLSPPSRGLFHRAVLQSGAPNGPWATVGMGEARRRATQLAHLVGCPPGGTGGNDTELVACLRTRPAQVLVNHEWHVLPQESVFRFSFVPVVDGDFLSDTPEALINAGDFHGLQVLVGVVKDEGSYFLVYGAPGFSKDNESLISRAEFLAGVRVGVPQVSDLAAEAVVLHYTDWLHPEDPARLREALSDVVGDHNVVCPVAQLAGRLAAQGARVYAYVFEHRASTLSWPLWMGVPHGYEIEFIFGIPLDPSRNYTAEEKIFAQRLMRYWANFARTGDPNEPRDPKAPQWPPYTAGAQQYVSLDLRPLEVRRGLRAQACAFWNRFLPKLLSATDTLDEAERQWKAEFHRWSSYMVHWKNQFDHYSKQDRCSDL
Chain of Glucocorticoid receptor (Homo sapiens) (P04150 whole entry, looked up): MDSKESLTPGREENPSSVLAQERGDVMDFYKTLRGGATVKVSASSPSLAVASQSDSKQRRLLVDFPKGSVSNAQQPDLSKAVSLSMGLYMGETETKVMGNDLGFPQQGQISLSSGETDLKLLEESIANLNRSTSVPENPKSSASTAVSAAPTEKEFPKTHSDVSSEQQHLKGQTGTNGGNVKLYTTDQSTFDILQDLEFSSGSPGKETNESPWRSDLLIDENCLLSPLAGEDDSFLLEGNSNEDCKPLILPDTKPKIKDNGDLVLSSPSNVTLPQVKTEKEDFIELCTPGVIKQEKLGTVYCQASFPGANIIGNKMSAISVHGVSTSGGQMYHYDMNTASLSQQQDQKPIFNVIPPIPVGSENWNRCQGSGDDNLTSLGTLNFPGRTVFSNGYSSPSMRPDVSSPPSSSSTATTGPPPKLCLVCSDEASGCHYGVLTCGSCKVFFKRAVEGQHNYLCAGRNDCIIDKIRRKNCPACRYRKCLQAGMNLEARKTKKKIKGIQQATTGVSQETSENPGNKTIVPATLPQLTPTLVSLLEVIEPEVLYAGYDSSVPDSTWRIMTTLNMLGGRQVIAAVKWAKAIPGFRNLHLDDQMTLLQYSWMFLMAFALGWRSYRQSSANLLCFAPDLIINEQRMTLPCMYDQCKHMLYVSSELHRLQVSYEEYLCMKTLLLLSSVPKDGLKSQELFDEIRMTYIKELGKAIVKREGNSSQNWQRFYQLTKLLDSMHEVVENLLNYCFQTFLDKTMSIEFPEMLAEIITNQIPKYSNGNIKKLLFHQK
Chain of Nuclear receptor subfamily 1 group I member 2 (Homo sapiens) (O75469 whole entry, looked up): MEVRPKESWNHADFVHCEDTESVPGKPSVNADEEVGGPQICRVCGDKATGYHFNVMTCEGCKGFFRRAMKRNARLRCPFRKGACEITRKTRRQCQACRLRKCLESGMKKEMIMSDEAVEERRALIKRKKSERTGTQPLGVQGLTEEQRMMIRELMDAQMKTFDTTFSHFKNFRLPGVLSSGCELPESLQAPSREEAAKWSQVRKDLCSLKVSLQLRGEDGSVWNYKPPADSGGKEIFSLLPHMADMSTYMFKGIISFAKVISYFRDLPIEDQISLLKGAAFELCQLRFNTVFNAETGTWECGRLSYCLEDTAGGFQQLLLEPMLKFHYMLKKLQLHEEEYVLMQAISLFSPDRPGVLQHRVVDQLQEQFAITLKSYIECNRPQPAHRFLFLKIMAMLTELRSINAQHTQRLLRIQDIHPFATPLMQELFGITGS
Chain of Estrogen receptor beta (Homo sapiens) (Q92731 whole entry, looked up): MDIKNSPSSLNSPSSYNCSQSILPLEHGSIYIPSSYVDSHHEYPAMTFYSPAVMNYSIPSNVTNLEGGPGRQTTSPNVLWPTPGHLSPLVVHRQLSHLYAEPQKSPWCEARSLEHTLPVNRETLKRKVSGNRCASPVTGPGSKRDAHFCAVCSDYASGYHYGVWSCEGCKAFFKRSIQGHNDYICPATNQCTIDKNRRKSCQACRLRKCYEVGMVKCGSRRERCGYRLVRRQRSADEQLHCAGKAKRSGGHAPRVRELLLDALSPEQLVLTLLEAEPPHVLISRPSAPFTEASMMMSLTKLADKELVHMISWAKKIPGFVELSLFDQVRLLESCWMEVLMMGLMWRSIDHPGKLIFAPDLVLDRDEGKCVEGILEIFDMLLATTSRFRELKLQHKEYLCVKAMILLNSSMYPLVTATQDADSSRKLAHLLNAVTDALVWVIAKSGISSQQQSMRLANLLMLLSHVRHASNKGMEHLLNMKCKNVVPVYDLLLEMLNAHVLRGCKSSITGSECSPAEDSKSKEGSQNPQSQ

c1ccccc1
inactive: Potency [1] | Potency [2] | Potency [3] | Potency [4] | Potency [5] | outcome [6] | Potency [7] | Potency [8] | Potency [9] | Potency [10] | Potency [11]

Cc1cccc(C)c1[N+](=O)[O-]
inactive: Potency [12] | Potency [13] | Potency [8] | Potency [9] | Potency [10] | Potency [11]

C=CC(=O)OCCCCCCCC(C)C
inactive: Potency [12] | Potency [14] | Potency [8] | Potency [9] | Potency [10] | Potency [11]

COc1ccc(OC)c([C@@H](O)[C@H](C)N)c1
inactive: Potency [15] | Potency [1] | Potency [16] | Potency [17] | Potency [2] | max activation [18] -3.61%

CN(C)CCCCCCN(C)C
inactive: Potency [15] | Potency [3] | Potency [4]

CN1[C@H]2CC[C@@H]1[C@@H](C(=O)O)[C@@H](OC(=O)c1ccccc1)C2
inactive: Potency [15] | Potency [2] | max activation [18] -2.75%

C[C@]12CC[C@H](OS(=O)(=O)O)CC1=CC[C@@H]1[C@@H]2CC[C@]2(C)C(=O)CC[C@@H]12
inactive: Potency [1] | Potency [19] | Potency [17] | Potency [2] | max activation [18] -3.4%
active: Potency [16] 21.1 µM

Clc1ccc2c(c1)C(c1ccccc1)=NCc1nncn1-2
inactive: Potency [15] | Potency [1] | Potency [20] | Potency [16] | Potency [17] | max activation [18] -10.5%

C[C@]12C=CC(=O)C=C1CC[C@@H]1[C@@H]2CC[C@]2(C)OC(=O)CC[C@@H]12
inactive: max activation [18] -1.12%

O=c1[nH]cc(N(CCCl)CCCl)c(=O)[nH]1
inactive: Potency [1] | Potency [2] | max activation [18] -3.28%

N#CC1(N2CCCCC2)CCCCC1
inactive: Potency [15] | Potency [1] | Potency [2] | max activation [18] -1.32%

C=C[C@H]1CN2CC[C@H]1C[C@@H]2[C@@H](O)c1ccnc2ccccc12
active: Potency [15] 8.41 µM
inactive: Potency [1] | max activation [18] -2.95%

[2H]C([2H])([2H])[C@H](N)Cc1ccccc1
inactive: Potency [1] | Potency [19] | Potency [16] | Potency [17] | Potency [2] | max activation [18] -6.9%

CC(C)(O)[C@@H]1[C@H]2OC(=O)[C@@H]1[C@]1(O)C[C@H]3O[C@]34C(=O)O[C@H]2[C@]14C
inactive: max activation [18] -2.48%

CNc1ccc(C(=O)CC(O)CCC(C)C2OC(=O)CC(O)CC(=O)CC(O)CC(O)CC(O)CC(O)CC3(O)CC(O)C(C(=O)OC)C(CC(O[C@@H]4O[C@H](C)[C@@H](O)[C@H](N)[C@@H]4O)/C=C/C=C/C=C/C=C/C=C/C=C/C=C/C2C)O3)cc1 (stereo partly specified)
active: Potency [15] 16.8 µM
inactive: Potency [1] | Potency [2] | max activation [18] -1.47%

CC(C)CCC(=O)O[C@H]1CC[C@H]2[C@@H]3CCC4=CC(=O)CC[C@]4(C)[C@H]3CC[C@]12C
inactive: Potency [1] | Potency [19] | Potency [17] | max activation [18] 2.99%
active: Potency [20] 0.0107 µM | Potency [16] 0.0042 µM

Cc1ccccc1-n1c(CF)nc2ccc(N)cc2c1=O
active: Potency [16] 26.6 µM
inactive: Potency [19] | Potency [20] | Potency [17] | max activation [18] -3.24%

C[N+]1(C)CCCCC1COC(=O)C(O)(c1ccccc1)c1ccccc1 (stereo unspecified)
inactive: Potency [19] | Potency [20] | Potency [16] | Potency [17] | max activation [18] 2.59%

CCCCC[C@@H](O)C1C(=O)OC(C)[C@H](O)/C=C/C=C/C=C/C=C/C=C(\C)C(O)C(O)C(O)C[C@H](O)C[C@H](O)C[C@H](O)C[C@H](O)C[C@@H]1O (stereo partly specified)
inactive: Potency [1] | Potency [2] | max activation [18] 0.909%

CN=C1CN(O)C(c2ccccc2)=c2cc(Cl)ccc2=N1
inactive: Potency [1] | Potency [2] | max activation [18] -1.86% and 4.26%

CCCC(C)C1(CC)C(=O)NC(=O)NC1=O (stereo unspecified)
inactive: Potency [2] | max activation [18] -2.06%

CC(=O)O[C@H]1C[C@H](O[C@H]2[C@@H](O)C[C@H](O[C@H]3[C@@H](O)C[C@H](OC4CC[C@@]5(C)[C@H](CC[C@@H]6[C@@H]5CC[C@]5(C)[C@@H](C7=CC(=O)OC7)CC[C@]65O)C4)O[C@@H]3C)O[C@@H]2C)O[C@H](C)[C@H]1O[C@@H]1O[C@H](CO)[C@@H](O)[C@H](O)[C@H]1O (stereo partly specified)
inactive: max activation [18] -3.5%
active: Potency [15] 0.393 µM | Potency [17] 1.68 µM
